Assay results taken from PubChem BioAssay.
For part of these data: Results with a measured potency or affinity are listed apart. Active and inactive are the calls of the source. Unless noted, no rule for the calls is given here.

Legend:
[1] = target: Cell division control protein 42 homolog (Homo sapiens) (UniProt P60953); experiment: inhibition of fluorescent GTP binding to constitutively active Cdc42 – biochemical, multiplex bead flow cytometry, Bodipy-FL-GTP, dose response (AID 1333;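 active = fitted half-maximal concentration within the tested dose range, moderate curve steepness, a statistically real signal drop, and little compound fluorescence or tag-binding interference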)
[2] = target: Cell division control protein 42 homolog (Homo sapiens) (UniProt P60953); experiment: inhibition of fluorescent GTP binding to wildtype Cdc42 – biochemical, multiplex bead flow cytometry, Bodipy-FL-GTP, dose response (AID 1334;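 active = fitted half-maximal concentration within the tested range, moderate curve steepness, significant signal drop, and little compound fluorescence or bead-linkage interference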); settings: bead-based flow cytometry, Bodipy-FL-GTP binding to GST-Cdc42; at 100 µM (top of the series) unless noted
[3] = target: GTPase HRas (Homo sapiens) (UniProt P01112); experiment: Ras wt fluorescent GTP loading blockade – biochemical, wildtype, multiplex bead flow cytometry, dose response (AID 1335;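 active = fitted half-maximal concentration within 10 nM to 100 µM, steepness 0.5 to 2, significant signal drop, low assay interference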); settings: bead-based flow cytometry, Bodipy-GTP binding to GST-Ras; at 100 µM (top of the series) unless noted
[4] = tested on: Ras-related protein Rab-7a (dog), GTP binding; experiment: blockers of fluorescent GTP binding to Rab7 – biochemical, wildtype, multiplex bead flow cytometry, dose response (AID 1336)
[5] = target: Ras-related C3 botulinum toxin substrate 1 (Homo sapiens) (UniProt P63000); experiment: inhibition of wildtype Rac1 nucleotide loading – biochemical, multiplex bead flow cytometry, dose response (AID 1340;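 active = dose curve with midpoint inside tested range, moderate steepness, plateau gap beyond fit error, low compound glow and bead-link interference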); settings: GST-Rac1 beads, Bodipy-FL-GTP binding; at 100 µM (top of the series) unless noted
[6] = target: GTPase HRas (Homo sapiens) (UniProt P01112); experiment: blockade of GTP loading onto mutant Ras – biochemical, activated mutant, multiplex bead flow cytometry, dose response (AID 1341;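 active = dose-response curve with midpoint inside the tested range, moderate steepness, significant amplitude and little compound fluorescence or bead-attachment interference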;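 also: GST-tagged constitutively activated Ras mutant immobilized on beads and multiplexed with other GTPases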)

Chain of Cell division control protein 42 homolog (Homo sapiens) (P60953 whole entry, looked up): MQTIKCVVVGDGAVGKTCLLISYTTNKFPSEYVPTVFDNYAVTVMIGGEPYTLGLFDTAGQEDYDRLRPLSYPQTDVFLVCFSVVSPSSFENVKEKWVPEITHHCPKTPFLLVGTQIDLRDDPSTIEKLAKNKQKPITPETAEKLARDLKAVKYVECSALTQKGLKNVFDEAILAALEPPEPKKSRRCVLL
Chain of GTPase HRas (Homo sapiens) (P01112 whole entry, looked up): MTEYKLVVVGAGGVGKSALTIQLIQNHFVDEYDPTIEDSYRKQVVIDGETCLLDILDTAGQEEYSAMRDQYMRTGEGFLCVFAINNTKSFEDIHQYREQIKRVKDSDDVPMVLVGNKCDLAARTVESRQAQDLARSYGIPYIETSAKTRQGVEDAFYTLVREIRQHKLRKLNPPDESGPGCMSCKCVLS

Structure (SMILES): Cn1nnnc1SCc1ccc(C(=O)Nc2nccs2)cc1
- outcome [1]: inactive
- fluorescence, percent of control (lower = inhibition) [2]: 36.8%
- GTP binding, percent of control [3]: 47.9%
- outcome [4]: inactive
- GTP binding signal, raw median fluorescence (lower = inhibition) (MCF (arbitrary fluorescence units)) [5]: 126
- outcome [6]: inactive

Structure (SMILES): O=C(O)CCN1C(=O)/C(=C\c2ccc(-c3nc4ccccc4s3)o2)SC1=S
- outcome [1]: inactive
- fluorescence, percent of control (lower = inhibition) [2]: 54.9%
- GTP binding, percent of control [3]: 63.4%
- outcome [4]: inactive
- GTP binding signal, raw median fluorescence (lower = inhibition) (MCF (arbitrary fluorescence units)) [5]: 88.8
- outcome [6]: inactive

Structure (SMILES): COc1ccc(CC(=O)Nc2ccc(S(=O)(=O)NC(C)C)cc2)cc1
- outcome [1]: inactive
- fluorescence, percent of control (lower = inhibition) [2]: 51.9%
- GTP binding, percent of control [3]: 66.7%
- outcome [4]: inactive
- GTP binding signal, raw median fluorescence (lower = inhibition) (MCF (arbitrary fluorescence units)) [5]: 0
- outcome [6]: inactive

Structure (SMILES): Cn1c(NC(=S)Nc2ccccc2)nc2ccccc21
- outcome [1]: inactive
- fluorescence, percent of control (lower = inhibition) [2]: 51.8%
- GTP binding, percent of control [3]: 63.9%
- outcome [4]: inactive
- GTP binding signal, raw median fluorescence (lower = inhibition) (MCF (arbitrary fluorescence units)) [5]: 0
- outcome [6]: inactive

Structure (SMILES): CN(/N=C/C=C/c1ccccc1)C1=NS(=O)(=O)c2ccccc21
- outcome [1]: inactive
- fluorescence, percent of control (lower = inhibition) [2]: 40.3%
- GTP binding, percent of control [3]: 51.8%
- outcome [4]: inactive
- GTP binding signal, raw median fluorescence (lower = inhibition) (MCF (arbitrary fluorescence units)) [5]: 124
- outcome [6]: inactive

Structure (SMILES): CC(C)(C)CC(=O)NC(=S)NCc1ccco1
- outcome [1]: inactive
- fluorescence, percent of control (lower = inhibition) [2]: 41.6%
- GTP binding, percent of control [3]: 90.5%
- outcome [4]: inactive
- GTP binding signal, raw median fluorescence (lower = inhibition) (MCF (arbitrary fluorescence units)) [5]: 312
- outcome [6]: inactive

Structure (SMILES): NC(=O)c1c(NC(=O)c2cnccn2)sc2c1CCCC2
- outcome [1]: inactive
- fluorescence, percent of control (lower = inhibition) [2]: 94.1%
- GTP binding, percent of control [3]: 134%
- outcome [4]: inactive
- GTP binding signal, raw median fluorescence (lower = inhibition) (MCF (arbitrary fluorescence units)) [5]: 217
- outcome [6]: inactive

Structure (SMILES): COc1cccc(/C=N/Nc2nn3cnnc3c3ccccc23)c1O
- outcome [1]: inactive
- fluorescence, percent of control (lower = inhibition) [2]: 35.9%
- GTP binding, percent of control [3]: 44.6%
- outcome [4]: inactive
- GTP binding signal, raw median fluorescence (lower = inhibition) (MCF (arbitrary fluorescence units)) [5]: 126
- outcome [6]: inactive

Structure (SMILES): CCOc1nnc(C)c2c(C)n(-c3cccc(Cl)c3)nc12
- outcome [1]: inactive
- fluorescence, percent of control (lower = inhibition) [2]: 155%
- GTP binding, percent of control [3]: 168%
- outcome [4]: inactive
- GTP binding signal, raw median fluorescence (lower = inhibition) (MCF (arbitrary fluorescence units)) [5]: 312
- outcome [6]: inactive

Structure (SMILES): O=C(COc1ccccc1/C=C\c1[nH]c(=O)[nH]c(=O)c1[N+](=O)[O-])Nc1ccccc1
- outcome [1]: inactive
- fluorescence, percent of control (lower = inhibition) [2]: 29.1%
- GTP binding, percent of control [3]: 77.1%
- outcome [4]: inactive
- GTP binding signal, raw median fluorescence (lower = inhibition) (MCF (arbitrary fluorescence units)) [5]: 191
- outcome [6]: inactive

Structure (SMILES): CCOc1ccc2nc(SCc3ccc(CC(=O)O)cc3)c(C#N)cc2c1
- outcome [1]: inactive
- fluorescence, percent of control (lower = inhibition) [2]: 28.4%
- GTP binding, percent of control [3]: 73.2%
- outcome [4]: inactive
- GTP binding signal, raw median fluorescence (lower = inhibition) (MCF (arbitrary fluorescence units)) [5]: 201
- outcome [6]: inactive

Structure (SMILES): COc1ccc(C(=O)Nc2cc(Cl)ccc2C(=O)O)cc1
- outcome [1]: inactive
- fluorescence, percent of control (lower = inhibition) [2]: 30.8%
- GTP binding, percent of control [3]: 75.6%
- outcome [4]: inactive
- GTP binding signal, raw median fluorescence (lower = inhibition) (MCF (arbitrary fluorescence units)) [5]: 272
- outcome [6]: inactive

Structure (SMILES): COc1ccc(-c2nnc(CSc3nc4ccccc4c(=O)n3C)o2)cc1OC
- outcome [1]: inactive
- fluorescence, percent of control (lower = inhibition) [2]: 39.2%
- GTP binding, percent of control [3]: 87.3%
- outcome [4]: inactive
- GTP binding signal, raw median fluorescence (lower = inhibition) (MCF (arbitrary fluorescence units)) [5]: 320
- outcome [6]: inactive

Structure (SMILES): N#CC(c1ccc(Cl)nn1)c1ccc(Cl)cc1Cl (stereo not given)
- outcome [1]: inactive
- fluorescence, percent of control (lower = inhibition) [2]: 34.5%
- GTP binding, percent of control [3]: 77.7%
- outcome [4]: inactive
- GTP binding signal, raw median fluorescence (lower = inhibition) (MCF (arbitrary fluorescence units)) [5]: 263
- outcome [6]: inactive

Structure (SMILES): COc1ccc(C(=O)O)c(OCc2ccccc2C)c1
- outcome [1]: inactive
- fluorescence, percent of control (lower = inhibition) [2]: 62.5%
- GTP binding, percent of control [3]: 208%
- outcome [4]: inactive
- GTP binding signal, raw median fluorescence (lower = inhibition) (MCF (arbitrary fluorescence units)) [5]: 57.3
- outcome [6]: inactive

Structure (SMILES): Cn1c(=O)c2c(nc(N3CCc4ccccc4C3)n2C)n(C)c1=O
- outcome [1]: inactive
- fluorescence, percent of control (lower = inhibition) [2]: 36.7%
- GTP binding, percent of control [3]: 76.9%
- outcome [4]: inactive
- GTP binding signal, raw median fluorescence (lower = inhibition) (MCF (arbitrary fluorescence units)) [5]: 193
- outcome [6]: inactive

Structure (SMILES): COc1ccccc1NS(=O)(=O)c1cc([N+](=O)[O-])ccc1N/N=C/c1sc(N2CCOCC2)nc1-c1ccccc1
- outcome [1]: inactive
- fluorescence, percent of control (lower = inhibition) [2]: 73.1%
- GTP binding, percent of control [3]: 81%
- outcome [4]: inactive
- GTP binding signal, raw median fluorescence (lower = inhibition) (MCF (arbitrary fluorescence units)) [5]: 230
- outcome [6]: inactive

Structure (SMILES): Cc1ccc(/C=N/N(C)C2=NS(=O)(=O)c3ccccc32)o1
- outcome [1]: inactive
- fluorescence, percent of control (lower = inhibition) [2]: 27.1%
- GTP binding, percent of control [3]: 57.3%
- outcome [4]: inactive
- GTP binding signal, raw median fluorescence (lower = inhibition) (MCF (arbitrary fluorescence units)) [5]: 132
- outcome [6]: inactive

Structure (SMILES): O=C(O)COc1ccccc1/C=N/NC(=O)c1cccc(S(=O)(=O)Nc2cccc(Cl)c2)c1
- outcome [1]: inactive
- fluorescence, percent of control (lower = inhibition) [2]: 36.3%
- GTP binding, percent of control [3]: 79.8%
- outcome [4]: inactive
- GTP binding signal, raw median fluorescence (lower = inhibition) (MCF (arbitrary fluorescence units)) [5]: 124
- outcome [6]: inactive

Structure (SMILES): c1ccc2[nH]c3cc4ncnc4cc3nc2c1
- outcome [1]: inactive
- fluorescence, percent of control (lower = inhibition) [2]: 31.7%
- GTP binding, percent of control [3]: 70.1%
- outcome [4]: inactive
- GTP binding signal, raw median fluorescence (lower = inhibition) (MCF (arbitrary fluorescence units)) [5]: 189
- outcome [6]: inactive

Structure (SMILES): NS(=O)(=O)c1ccc(-c2ccc(/C=C3\C(=O)Nc4cc(Cl)ccc43)o2)cc1
- outcome [1]: inactive
- fluorescence, percent of control (lower = inhibition) [2]: 38%
- GTP binding, percent of control [3]: 78.4%
- outcome [4]: inactive
- GTP binding signal, raw median fluorescence (lower = inhibition) (MCF (arbitrary fluorescence units)) [5]: 152
- outcome [6]: inactive

Structure (SMILES): NS(=O)(=O)c1ccc(CCN2C(=O)/C(=C\c3ccc(Cl)cc3)SC2=S)cc1
- outcome [1]: inactive
- fluorescence, percent of control (lower = inhibition) [2]: 29%
- GTP binding, percent of control [3]: 76.5%
- outcome [4]: inactive
- GTP binding signal, raw median fluorescence (lower = inhibition) (MCF (arbitrary fluorescence units)) [5]: 242
- outcome [6]: inactive

Structure (SMILES): Cc1ccc(C(=O)Nn2c(O)c(C=C3N=c4ccccc4=N3)sc2=S)cc1
- outcome [1]: inactive
- fluorescence, percent of control (lower = inhibition) [2]: 47.7%
- GTP binding, percent of control [3]: 50.4%
- outcome [4]: inactive
- GTP binding signal, raw median fluorescence (lower = inhibition) (MCF (arbitrary fluorescence units)) [5]: 129
- outcome [6]: inactive

Structure (SMILES): Cc1nc2ncccn2c1-c1csc(Nc2ccc(O)cc2)n1
- outcome [1]: inactive
- fluorescence, percent of control (lower = inhibition) [2]: 20.9%
- GTP binding, percent of control [3]: 46.8%
- outcome [4]: inactive
- GTP binding signal, raw median fluorescence (lower = inhibition) (MCF (arbitrary fluorescence units)) [5]: 106
- outcome [6]: inactive

Structure (SMILES): O=C1OC(c2ccc(F)cc2)=C/C1=C\c1ccc([N+](=O)[O-])o1
- outcome [1]: inactive
- fluorescence, percent of control (lower = inhibition) [2]: 49.1%
- GTP binding, percent of control [3]: 91.4%
- outcome [4]: inactive
- GTP binding signal, raw median fluorescence (lower = inhibition) (MCF (arbitrary fluorescence units)) [5]: 283
- outcome [6]: inactive

Structure (SMILES): CCN(c1ccc(N=Cc2c(O)n(Cc3ccc(OC)cc3)c(=O)c3ccccc23)cc1)C(C)C
- outcome [1]: inactive
- fluorescence, percent of control (lower = inhibition) [2]: 154%
- GTP binding, percent of control [3]: 196%
- outcome [4]: inactive
- GTP binding signal, raw median fluorescence (lower = inhibition) (MCF (arbitrary fluorescence units)) [5]: 452
- outcome [6]: inactive

Structure (SMILES): O=c1cc(N2CCc3ccccc3C2)[nH]c(=O)n1-c1ccc(Cl)cc1
- outcome [1]: inactive
- fluorescence, percent of control (lower = inhibition) [2]: 43.6%
- GTP binding, percent of control [3]: 92.9%
- outcome [4]: inactive
- GTP binding signal, raw median fluorescence (lower = inhibition) (MCF (arbitrary fluorescence units)) [5]: 267
- outcome [6]: inactive

Structure (SMILES): CCOc1cccc(Nc2cc3n(c(=O)n2)CCc2cc(OC)c(OC)cc2-3)c1
- outcome [1]: inactive
- fluorescence, percent of control (lower = inhibition) [2]: 32%
- GTP binding, percent of control [3]: 71.9%
- outcome [4]: inactive
- GTP binding signal, raw median fluorescence (lower = inhibition) (MCF (arbitrary fluorescence units)) [5]: 186
- outcome [6]: inactive

Structure (SMILES): N#CC(C#N)=C1C=CC=CN1/C(=C\c1ccccc1Cl)C(=O)c1ccccc1
- outcome [1]: inactive
- fluorescence, percent of control (lower = inhibition) [2]: 26.2%
- GTP binding, percent of control [3]: 76.3%
- outcome [4]: inactive
- GTP binding signal, raw median fluorescence (lower = inhibition) (MCF (arbitrary fluorescence units)) [5]: 226
- outcome [6]: inactive

Structure (SMILES): Cc1ccc(N=Nc2c(N)[nH]n3c(=O)cc(C)nc23)cc1
- outcome [1]: inactive
- fluorescence, percent of control (lower = inhibition) [2]: 48.4%
- GTP binding, percent of control [3]: 61%
- outcome [4]: inactive
- GTP binding signal, raw median fluorescence (lower = inhibition) (MCF (arbitrary fluorescence units)) [5]: 0
- outcome [6]: inactive
